Assay results as given in PubChem BioAssay AID1159580 (chemical genetic matrix, 2015).
Hit rate of the full screen: of about 5,500 compounds, about 2,000 (36%) were called active. About 18% were inconclusive and are not listed. No stated cut-off is given here; in the data, active means normalized growth mostly below about 0.91 (no sharp cut-off); inconclusive means no clear call, values can overlap the other calls; inactive means mostly above about 0.92. The list shows a part of the results.

Test: chemical genetic growth profiling, strain panel (AID 1159580);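 further: tested at 20 µM; growth read once vehicle control cultures reached saturation at 30 °C; 1 = growth at the plate median or of vehicle wells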
Conditions: growth OD

Measured: normalized growth

CCCCCCCCCCC[C@@H](C[C@H]1OC(=O)[C@H]1CCCCCC)OC(=O)[C@@H](CC(C)C)NC=O
inactive: S. cerevisiae deletion strains, locus YJR043C, strain POL32, stronger effect = lower value 1.03 | S. cerevisiae deletion strains, locus YJR075W, strain HOC1, stronger effect = lower value 1.06 | S. cerevisiae deletion strains, locus YKL009W, strain mrt4, stronger effect = lower value 0.996 | S. cerevisiae deletion strains, locus YKL068W, stronger effect = lower value 1 | S. cerevisiae deletion strains, locus YKL085W, strain MDH1 (second series), stronger effect = lower value 1.02 | S. cerevisiae deletion strains, locus YKL085W, strain MDH1, stronger effect = lower value 1.02 | S. cerevisiae deletion strains, locus YKL160W, strain elf1, stronger effect = lower value 0.988 | S. cerevisiae deletion strains, locus YKL190W, strain CNB1, stronger effect = lower value 1.03 | S. cerevisiae deletion strains, locus YKR001C, strain vps1, stronger effect = lower value 1.03 | S. cerevisiae deletion strains, locus YKR026C, strain gcn3, stronger effect = lower value 1.03 | S. cerevisiae deletion strains, locus YKR091W, strain srl3, stronger effect = lower value 1.05 | S. cerevisiae deletion strains, locus YLL001W, strain dnm1, stronger effect = lower value 1.04 | S. cerevisiae deletion strains, locus YLL026W, stronger effect = lower value 0.997 | S. cerevisiae deletion strains, locus YLL041C, strain sdh2, stronger effect = lower value 1.03 | S. cerevisiae deletion strains, locus YLR027C, strain aat2, stronger effect = lower value 1.03 | S. cerevisiae deletion strains, locus YLR039C, strain RIC1, stronger effect = lower value 1.03 | S. cerevisiae deletion strains, locus YLR058C, strain SHM2, stronger effect = lower value 1.04 | S. cerevisiae deletion strains, locus YLR102C, strain apc9, stronger effect = lower value 1.01 | S. cerevisiae deletion strains, locus YLR221C, strain rsa3, stronger effect = lower value 1.03 | S. cerevisiae deletion strains, locus YLR258W, strain gsy2, stronger effect = lower value 1.03 | S. cerevisiae deletion strains, locus YLR262C, strain YPT6 (second series), stronger effect = lower value 1.1 | S. cerevisiae deletion strains, locus YLR262C, strain YPT6, stronger effect = lower value 1.07 | S. cerevisiae deletion strains, locus YLR268W, strain sec22, stronger effect = lower value 1.02 | S. cerevisiae deletion strains, locus YLR320W, strain mms22, stronger effect = lower value 1.05 | S. cerevisiae deletion strains, locus YLR330W, strain CHS5, stronger effect = lower value 1.03 | S. cerevisiae deletion strains, locus YLR342W, strain FKS1 (second series), stronger effect = lower value 1.02 | S. cerevisiae deletion strains, locus YLR342W, strain FKS1, stronger effect = lower value 1.01 | S. cerevisiae deletion strains, locus YLR357W, strain rsc2, stronger effect = lower value 1.09 | S. cerevisiae deletion strains, locus YLR370C, strain arc18, stronger effect = lower value 1.03 | S. cerevisiae deletion strains, locus YLR371W, strain rom2, stronger effect = lower value 1.01 | S. cerevisiae deletion strains, locus YLR384C, strain iki3, stronger effect = lower value 1.03 | S. cerevisiae deletion strains, locus YLR418C, strain cdc73, stronger effect = lower value 1.03 | S. cerevisiae deletion strains, locus YML016C, strain PPZ1, stronger effect = lower value 1.04 | S. cerevisiae deletion strains, locus YML032C, strain rad52, stronger effect = lower value 1.04 | S. cerevisiae deletion strains, locus YML120C, strain ndi1, stronger effect = lower value 1.02 | S. cerevisiae deletion strains, locus YML124C, strain tub3, stronger effect = lower value 1.01 | S. cerevisiae deletion strains, locus YMR058W, strain fet3, stronger effect = lower value 1.06 | S. cerevisiae deletion strains, locus YMR078C, strain ctf18, stronger effect = lower value 1.03 | S. cerevisiae deletion strains, locus YMR125W, strain sto1, stronger effect = lower value 1.05 | S. cerevisiae deletion strains, locus YMR129W, stronger effect = lower value 1.02 | S. cerevisiae deletion strains, locus YMR205C, strain PFK2, stronger effect = lower value 1.02 | S. cerevisiae deletion strains, locus YMR223W, strain ubp8, stronger effect = lower value 1.03 | S. cerevisiae deletion strains, locus YMR231W, strain pep5, stronger effect = lower value 1.05 | S. cerevisiae deletion strains, locus YMR263W, strain SAP30, stronger effect = lower value 1.04 | S. cerevisiae deletion strains, locus YMR307W, strain GAS1, stronger effect = lower value 1.05 | S. cerevisiae deletion strains, locus YNL067W, strain RPL9B, stronger effect = lower value 1.04 | S. cerevisiae deletion strains, locus YNL071W, strain lat1, stronger effect = lower value 1.02 | S. cerevisiae deletion strains, locus YNL128W, strain TEP1, stronger effect = lower value 1.02 | S. cerevisiae deletion strains, locus YNL153C, strain GIM3, stronger effect = lower value 1.04 | S. cerevisiae deletion strains, locus YNL209W, strain ssb2, stronger effect = lower value 1.06 | S. cerevisiae deletion strains, locus YNL233W, strain BNI4, stronger effect = lower value 1.03 | S. cerevisiae deletion strains, locus YNL248C, strain rpa49, stronger effect = lower value 1.06 | S. cerevisiae deletion strains, locus YNL250W, strain rad50, stronger effect = lower value 1.03 | S. cerevisiae deletion strains, locus YNL271C, strain bni1, stronger effect = lower value 1.02 | S. cerevisiae deletion strains, locus YNL298W, strain CLA4, stronger effect = lower value 1.03 | S. cerevisiae deletion strains, locus YNL307C, strain MCK1, stronger effect = lower value 1.03 | S. cerevisiae deletion strains, locus YNL322C, strain KRE1 (second series), stronger effect = lower value 1.03 | S. cerevisiae deletion strains, locus YNL322C, strain KRE1, stronger effect = lower value 1.04 | S. cerevisiae deletion strains, locus YNR049C, strain mso1, stronger effect = lower value 1.04 | S. cerevisiae deletion strains, locus YNR052C, strain pop2, stronger effect = lower value 1.03 | S. cerevisiae deletion strains, locus YOL006C, strain TOP1, stronger effect = lower value 1.08 | S. cerevisiae deletion strains, locus YOL012C, strain htz1 1.37 | S. cerevisiae deletion strains, locus YOL147C, strain pex11, stronger effect = lower value 1.02 | S. cerevisiae deletion strains, locus YOR001W, strain rrp6, stronger effect = lower value 1.03 | S. cerevisiae deletion strains, locus YOR061W, strain CKA2, stronger effect = lower value 1.03 | S. cerevisiae deletion strains, locus YOR069W, strain VPS5, stronger effect = lower value 1.02 | S. cerevisiae deletion strains, locus YOR070C, strain gyp1, stronger effect = lower value 1.04 | S. cerevisiae deletion strains, locus YOR080W, strain dia2, stronger effect = lower value 0.999 | S. cerevisiae deletion strains, locus YOR083W, strain WHI5, stronger effect = lower value 1.04 | S. cerevisiae deletion strains, locus YOR106W, strain vam3, stronger effect = lower value 1.03 | S. cerevisiae deletion strains, locus YOR136W, strain idh2, stronger effect = lower value 1.03 | S. cerevisiae deletion strains, locus YOR144C, strain elg1, stronger effect = lower value 1.02 | S. cerevisiae deletion strains, locus YOR184W, strain ser1, stronger effect = lower value 1 | S. cerevisiae deletion strains, locus YOR265W, strain rbl2, stronger effect = lower value 1.05 | S. cerevisiae deletion strains, locus YOR270C, strain vph1, stronger effect = lower value 1.11 | S. cerevisiae deletion strains, locus YOR290C, strain snf2, stronger effect = lower value 1.05 | S. cerevisiae deletion strains, locus YOR316C, strain cot1, stronger effect = lower value 1.01 | S. cerevisiae deletion strains, locus YPL051W, strain arl3, stronger effect = lower value 1.06 | S. cerevisiae deletion strains, locus YPL055C, strain LGE1, stronger effect = lower value 1.04 | S. cerevisiae deletion strains, locus YPL078C, strain atp4, stronger effect = lower value 1.08 | S. cerevisiae deletion strains, locus YPL106C, strain sse1, stronger effect = lower value 1.05 | S. cerevisiae deletion strains, locus YPL240C, strain hsp82, stronger effect = lower value 1.02 | S. cerevisiae deletion strains, locus YPL241C, strain CIN2, stronger effect = lower value 1.03 | S. cerevisiae deletion strains, locus YPR119W, strain clb2, stronger effect = lower value 0.996 | S. cerevisiae deletion strains, locus YPR141C, strain kar3, stronger effect = lower value 1.02 | S. cerevisiae deletion strains, locus YPR163C, strain tif3, stronger effect = lower value 1.03 | S. cerevisiae deletion strains, locus YPR167C, strain met16, stronger effect = lower value 1.01 | S. cerevisiae deletion strains, strain wtn01, stronger effect = lower value 1.01 | S. cerevisiae strains, strain wild type, stronger effect = lower value 1.04
